This is one part of a sample in which hits are shown more often than they occur.
HT1080 IDH1KD tx: qHTS for induction of synthetic lethality in tumor cells producing 2HG: qHTS for the HT-1080-IDH1KD cell line | actives 2% (n = 360,000) | Potency, µM (highest dose often 46.1 µM), without a hit: top-dose activity, negative = toxicity, usual class: cytotoxic | HT-1080 IDH1 knockdown viability, ATP luminescence, 48 h | AID 686971, 2013;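 also: potency is read from the fitted curve at half-maximal effect; 0% = DMSO wells and -100% = cell-free medium wells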
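Cytotoxicity counter-line: IDH1KD HT-1080, 48 h, CellTiter-Glo. Curves classed by r2, magnitude and activity.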
IL1B secr inh: qHTS for Inhibitors of Inflammasome Signaling: IL-1-beta AlphaLISA Primary Screen; THP-1 LPS/ATP IL-1B secretion, AlphaLISA, 16 h; stronger effect = lower value; activity change, % at 57.5 µM; actives 4.7% (n = 360,000); AID 743279, 2014; in the data active = activity change below about -50%; inconclusive = mostly about -30% to -49%
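THP-1 cells pretreated 1 hr with compounds (up to 57.5 uM final), then stimulated with LPS (250 ng/mL final) plus ATP (1.25 mM final); secreted IL-1B measured by AlphaLISA after 16 hr, decreased signal indicating inhibition.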
HT1080-NT tox: qHTS for induction of synthetic lethality in tumor cells producing 2HG: qHTS for the HT-1080-NT fibrosarcoma cell line. HT-1080-NT fibrosarcoma viability, CellTiter-Glo ATP luminescence, 48 h. Potency, µM (doses to about 46.1 µM), for the others: at the top dose activity, negative = less viability, most hits filed as cytotoxic. actives 1.6% (n = 360,000). AID 686970, 2013;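 also: NT is the 2HG producing partner of a matched IDH1 knockdown line; potency is read from the fitted curve at half-maximal effect; 0% = DMSO-treated cells and -100% = media-only wells without cells; nearly all actives have a fitted effect of over 55% in size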
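Read-out is CellTiter-Glo luminescence after 10 minutes at room temperature, following 48 hours' compound treatment of HT-1080-NT cells (750 cells/well, RPMI, 5% FBS, 37 degrees C).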
TDP1 cell CPT: qHTS for Inhibitors of human tyrosyl-DNA phosphodiesterase 1 (TDP1): qHTS in cells in presence of CPT. chicken DT40 Tdp1-/-;hTDP1 cells + 20 nM CPT, ATP luminescence, 48 h. Potency, µM (series often up to 46.2 µM), for the others: at the top dose activity change, negative = growth inhibition, usual class: inhibitors. actives 12% (n = 420,000). AID 686979, 2013; also: potency is read from the fitted curve at half-maximal effect; nearly all actives have a fitted effect of over 55% in size
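Chicken DT40 Tdp1-/- cells complemented with human TDP1, 400 cells/well, exposed to compounds plus 20 nM camptothecin for at least 48 h at 37 C; viability read as ATP content by CellTiter-Glo luminescence.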
DT40 TDP1 no CPT: qHTS for Inhibitors of human tyrosyl-DNA phosphodiesterase 1 (TDP1): qHTS in cells in absence of CPT; DT40 Tdp1-/- hTDP1 cells, no CPT, ATP luminescence, 48 h; Potency, µM (highest dose often 46.2 µM), for the others: at the top dose activity change, negative = growth inhibition, most hits filed as inhibitors; actives 15% (n = 420,000); also: potency is read from the fitted curve at half-maximal effect; nearly all actives have a fitted effect of over 55% in size
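Camptothecin absent (DMSO only). Human TDP1-complemented DT40 knockout cells, 400 cells/well, 37 °C for minimum 48 hr; ATP measured via CellTiter-Glo, 30 min dark incubation, luminescence.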
12-LOX inh: Primary qHTS assay for inhibitors of human arachidonate 12S-lipoxygenase (ALOX12): Round 2; Potency, µM (highest dose often 108 µM), without a hit: at the top dose activity change, negative = inhibition, hits mostly inhibitors; AID 1671190, 2021; purified 12hLO, xylenol orange hydroperoxide absorbance; actives 1.1% (n = 580,000); also: potency is read from the fitted curve at half-maximal effect
Target sequence (P18054 whole entry, looked up): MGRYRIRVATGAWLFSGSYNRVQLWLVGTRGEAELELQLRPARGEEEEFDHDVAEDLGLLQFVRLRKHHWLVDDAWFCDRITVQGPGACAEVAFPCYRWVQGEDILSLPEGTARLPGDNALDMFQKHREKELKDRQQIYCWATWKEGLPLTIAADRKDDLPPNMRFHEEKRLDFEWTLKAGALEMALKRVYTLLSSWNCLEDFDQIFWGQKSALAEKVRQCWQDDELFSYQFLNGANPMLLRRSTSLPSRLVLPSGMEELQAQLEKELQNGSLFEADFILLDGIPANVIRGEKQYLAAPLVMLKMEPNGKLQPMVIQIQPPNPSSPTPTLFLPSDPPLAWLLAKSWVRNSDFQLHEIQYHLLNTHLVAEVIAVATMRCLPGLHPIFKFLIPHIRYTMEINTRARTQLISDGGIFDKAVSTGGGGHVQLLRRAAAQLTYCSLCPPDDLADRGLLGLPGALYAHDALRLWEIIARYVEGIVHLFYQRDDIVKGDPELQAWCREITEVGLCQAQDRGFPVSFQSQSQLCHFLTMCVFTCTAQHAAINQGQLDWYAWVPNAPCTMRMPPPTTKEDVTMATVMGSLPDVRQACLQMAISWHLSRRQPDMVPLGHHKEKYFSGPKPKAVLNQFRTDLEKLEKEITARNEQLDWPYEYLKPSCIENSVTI
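Purified human 12hLO (150 nM final) in 25 mM Hepes, 0.01% Triton X-100, pH 7.0 was preincubated 15 min at room temperature with compound. Then 40 uM arachidonic acid was added, 30 min. Hydroperoxide was read by Fe-XO absorbance ratio 573/405 nm.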
The depositor's hits bear a star; ? = inconclusive; . = no result shown; ! = not active in a repeat; [ ] = remark or other dose. Unless noted, calls follow the shape of the dose curve; as a rule, active = well fitted curve in the direction sought with a large enough effect; inconclusive = small, poorly fitted or top-dose-only effect, or another doubt; inactive = no such curve, though single readings can be large; an effect the other way counts as inactive or inconclusive. Unless noted, % is scaled to controls: 0 for no effect and ±100 for the full control effect.

SMILES	HT1080 IDH1KD tx	IL1B secr inh	HT1080-NT tox	TDP1 cell CPT	DT40 TDP1 no CPT	12-LOX inh
Cc1nc2ccccc2c(=O)n1NC(=O)c1ccccc1[N+](=O)[O-]	7%	65	2%	20%	10%	-3%
COc1ccc(C(=O)N[C@@H]2CN(C)C[C@H]2CN(C)C)cc1OC	.	.	.	.	.	90%
Cc1cccc(Cl)c1NC(=O)N(C)c1ccccc1	.	.	.	.	.	1%
N#CC1=C(N)OC2=C(C(=O)CC(c3ccccc3)C2)C1c1ccc(Br)cc1 (stereo unspecified)	.	.	.	.	.	11µM*
CCOC(=O)C1=C(C)NC(C)=C(C(=O)OC)C1c1ccco1 (stereo unspecified)	9%	1	17%	55%	-9%	7%
COc1ccc(NC(=O)c2ccc3oc(=O)c(S(=O)(=O)c4ccc(C)cc4)cc3c2)cc1OC	.	.	.	18%	-10%	?
CCc1c(C)sc2c1CCN(C(=O)Nc1ccccc1C(F)(F)F)C2c1ccccc1 (stereo unspecified)	.	.	.	?	7.3µM*	-17%
CC(=O)Nc1ccc(-c2csc(NCCc3ccccc3)n2)cc1	-26%	?	-25%	?	?	-11%
CC1=C(C)CC2(SC1)C(=O)N(c1ccccc1)N=C2N (stereo unspecified)	-7%	-8	-13%	7.3µM*	21µM*	-9%
N#Cc1sc2nc(-c3ccccc3)cc(-c3ccco3)c2c1N	-4%	-9	-7%	18µM*	?	?
COc1ccccc1C1C2=C(N=c3s/c(=C/c4cccc(OCC(=O)O)c4)c(=O)n31)c1ccccc1CC2 (stereo unspecified)	?	5	?	3%	-9%	?
CN(Cc1ccccc1)C(=O)C1CCCN(Cc2cccc(Cl)c2)C1 (stereo unspecified)	?	37	?	?	23µM*!	?
BrC(=C\c1ccccc1)/C=N/N1CCN(Cc2ccccc2)CC1	-16%	-20	-5%	1.8µM*	3.3µM*	-5%
Cc1ccc2nc(-c3ccc(C)c(NC(=O)COc4ccccc4Cl)c3)oc2c1	.	.	.	-27%	12%	.
COc1ccc(C(=O)N[C@H]2[C@H](O)[C@H](O)C[C@@H]2c2ccc(C(F)(F)F)nc2)cc1OC	.	.	.	.	.	25%[176 µM]
O=C1CCCC2=C1C(c1ccc(O)c(O)c1)Nc1ccc3ncccc3c12 (stereo unspecified)	-10%	20	-11%	-10%	-5%	?
c1ccc(Nc2nc(N3CCCCC3)nc(N3CCNCC3)n2)cc1	?	-65*	?	29µM*	18µM*	15%
Cc1nc2ccc(Cl)cc2cc1C(=O)Nc1ccc(C(N)=O)cc1	.	.	.	.	.	20%
C1CCC(N=C(NC23CC4CC(CC(C4)C2)C3)N2CCOCC2)CC1	.	.	.	.	.	95%
Clc1cccc(-n2nnnc2NCc2ccccc2Oc2ccccn2)c1Cl	.	.	.	.	.	12µM*
CCCN1C(=O)c2cccc3c(N4CCCCC4)ccc(c23)C1=O	7%	76	3%	?	?	-23%
O=C(CSc1nc2ccccc2s1)Nc1ccc(F)c(F)c1	.	.	.	.	.	35µM*
CCc1noc2ncnc(N3CCCC(C(=O)NCc4cccc(OC)c4)C3)c12 (stereo unspecified)	.	.	.	.	.	-29%
COc1ccc(CCNC(=O)c2ccc3c(c2)CCN3S(C)(=O)=O)cc1OC	.	.	.	-12%	?	-15%
COc1ccc(S(=O)(=O)N2CCCCCC2)cc1NC(=O)Cc1nn(C)c(=O)c2ccccc12	.	.	.	.	.	28%
SMILES	HT1080 IDH1KD tx	IL1B secr inh	HT1080-NT tox	TDP1 cell CPT	DT40 TDP1 no CPT	12-LOX inh
O=C(Nc1ccsc1C(=O)O)c1cccc(Oc2ccccc2)c1	-18%	27	-8%	?	-15%	-17%
CC(C)C1C(=O)N(Cc2cn(CCC3OCCCO3)nn2)CCS(=O)(=O)N1Cc1ccc(-c2ccc(Cl)c(Cl)c2)cc1 (stereo unspecified)	?	-80*	16µM*	23µM*	18µM*	4%
COc1cccc2cc(-c3csc(CCn4nc(C)cc4C)n3)c(=O)oc12	-12%	-5	-7%	?	23µM*	?
CN1C(=O)Cc2cc(S(=O)(=O)CCC(=O)Nc3ccc(F)c(Cl)c3)ccc21	.	.	.	?	-2%	-6%
CCCCNC(=O)CSc1nc(CCC)nc2ccccc12	-9%	-14	-8%	23µM*	23µM*	0%
Nc1nc(-c2ccccc2)c(N=Nc2ccccc2Cl)s1	18µM*	-64*	?	-16%	16µM*	?
CC(=O)N1c2ccc(S(=O)(=O)NCC3CCC(C(=O)N4CCCC(C)C4)CC3)cc2CC1C (stereo unspecified)	-1%	-10	2%	16µM*	?	22%
CN(C(=O)Cc1cccc(C(F)(F)F)c1)c1nc2ccccc2o1	.	.	.	.	.	2%
Cc1ccc(-n2ncc3c(Nc4cccc(C(F)(F)F)c4)ncnc32)cc1C	.	.	.	21µM*	?	5%
O=C(Cn1cnc2ccc(Cl)cc2c1=O)N(C1CC1)C1CCS(=O)(=O)C1 (stereo unspecified)	.	.	.	.	.	-45%
CCCCCn1c(=O)[nH]c2cc(C(=O)N3CCN(c4cccc(C(F)(F)F)c4)CC3)ccc2c1=O	.	.	.	10µM*	7.3µM*	-7%
C#CCN(C[C@H]1[C@H](OC(=O)NCC2CCCCC2)[C@H](OC(=O)NCC2CCCCC2)C[C@@H](C(=O)OC)[C@H]1C(=O)OC)S(=O)(=O)c1ccc(C)cc1	-1%	-9	0%	2.9µM*	2.9µM*	0%
Cc1cc(C[n+]2cc(Cl)ccc2N)c2ncccc2c1	-17%	-76*	-11%	-29%	?	12%
O=C(O)c1c2c(nc3ccc(S(=O)(=O)N4CCC(C(=O)NCc5ccc(Cl)cc5)CC4)cc13)CCCC2	2%	2	30%	1%	23%	25µM*
CC1Cc2ccccc2N1C(=O)CSc1ncc(-c2ccc(F)cc2)n1C (stereo unspecified)	-3%	-77*	0%	?	?	-2%
CCc1nncn1C1CCN(S(=O)(=O)c2ccc(OC)c(Cl)c2)CC1	.	.	.	.	.	20%
Cn1c(CC2CCS(=O)(=O)C2)nnc1SCC(=O)Nc1ccc2c(c1)CCC2 (stereo unspecified)	.	.	.	.	.	29%
Cc1ccc2c(C)c(CCC(=O)Nc3cc(F)cc(F)c3)c(=O)oc2c1	.	.	.	.	.	8%

Screening data deposited in PubChem by National Center for Advancing Translational Sciences (NCATS).
